Where a name gives a salt, the structure may show the parent alone.
test system: Danio rerio larvae (5 dpf); experiment: habituation (activity change first vs second 5 min of 1-s interval sound, period 17) minus DMSO control (percentage points); higher = larger habituation measure than DMSO larvae; conditions: 10 µM; exposure time: 3 h pre-incubation + 3 h imaging
Method: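 Wild-type 5 dpf zebrafish larvae (n=48 per drug, 96-well plates, 28.5 °C) were exposed to Tocris FDA-approved library compounds at 10 µM (0.1% DMSO) for 3 h before and 3 h during imaging. Images were taken every 6 s during visual (moving coloured lines) and acoustic stimuli, and larvae were tracked with the DeepLabCut-based Z-LaP Tracker. Each behavioural measure is the treated-group mean minus the DMSO vehicle control mean (n=844), in percentage points. This mapping covers compounds with 4-character plate codes.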

Which habituation does the source give for `Cc1cccc([C@H](C)c2c[nH]cn2)c1C` [Dexmedetomidine hydrochloride] here?
The habituation was -10.4.

`N[C@@H]1C[C@H]1c1ccccc1` [Tranylcypromine hydrochloride] was tested. Which habituation did it give?
Its habituation is -2.8.

`CN1C[C@H](C(=O)N[C@]2(C)O[C@@]3(O)[C@@H]4CCCN4C(=O)[C@H](Cc4ccccc4)N3C2=O)C[C@@H]2c3cccc4[nH]cc(c34)C[C@H]21` [Dihydroergotamine mesylate] was tested. Which habituation did it give?
The habituation was 2.38.

How did the habituation turn out when `C=C1C[C@@H]2[C@H](CC[C@]3(C)C(=O)CC[C@@H]23)[C@@]2(C)C=CC(=O)C=C12` [Exemestane] was run?
The habituation was -2.71.

For `CC(O)(CS(=O)(=O)c1ccc(F)cc1)C(=O)Nc1ccc(C#N)c(C(F)(F)F)c1` (stereo unspecified) [Bicalutamide], which habituation is on record?
Its habituation is -6.13.

`C=CCN1C[C@H](C(=O)N(CCCN(C)C)C(=O)NCC)C[C@@H]2c3cccc4[nH]cc(c34)C[C@H]21` [Cabergoline] was tested. Which habituation did it give?
Its habituation is 5.7.

How did the habituation turn out when `CC(C)C[C@H]1C(=O)N2CCC[C@H]2[C@]2(O)O[C@](NC(=O)[C@@H]3C=C4c5cccc6[nH]c(Br)c(c56)C[C@H]4N(C)C3)(C(C)C)C(=O)N12` [Bromocriptine mesylate] was run?
The habituation was -1.05.

Which habituation does the source give for `O=c1[nH]c2ccccc2n1C1CCN(CCCC(c2ccc(F)cc2)c2ccc(F)cc2)CC1` [Pimozide] here?
Its habituation is -10.2.

Which habituation does the source give for `COc1cc2c(cc1OC)C1CC(=O)C(CC(C)C)CN1CC2` (stereo unspecified) [Tetrabenazine] here?
The habituation was 0.576.

How did the habituation turn out when `CCN(C)C(=O)Oc1cccc([C@H](C)N(C)C)c1` [Rivastigmine tartrate] was run?
Its habituation is 0.0925.

`CC[C@@H](C(N)=O)N1CCCC1=O` [Levetiracetam] was tested. Which habituation did it give?
Its habituation is -2.
